# Data published in the supplement of paper PMC8728848.
# The entries come from a sample that favours the strongest signals as a whole.
# B1: AAL (Agrocybe aegerita), Q6WY08 (protein)
# chain: MQGVNIYNISAGTSVDLAAPVTTGDIVTFFSSALNLNAGAGNPNNTTLNLFAENGAYLLHIAHRLQENVIIFNSRQPDGPWLVEQRVSDVANQFAGIDGKAMVTVFDHGDKYQVVINEKTVIQYTKQISGLTLSLSYNATEETSIFSTVVEAVTYTGLALEHHHHHH
# Legend:
# Assay in all cases: glycan array binding signal (z-score within array); higher = stronger binding
# Settings in all cases: glycan notation: IUPAC condensed, linker removed; mutation: F63H
# [1] = target: Gal3S(b1-3)[Fuc(a1-4)]GlcNAc
# Summary of the method: (§1)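 Arrays were curated from the Consortium for Functional Glycomics database, 3228 in total, and kept only where the protein sequence was available. Binding is expressed as a within-array Z-score. This score was averaged across arrays of the same protein sequence at different concentrations or buffers and across linkers, and negative values can be read as non-binding.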
# Gal4S(b1-4)GlcNAc = target: Gal4S(b1-4)GlcNAc
# Summary of the method: as §1
# GalNAc(b1-3)GlcNAc = target: GalNAc(b1-3)GlcNAc
# Summary of the method: as §1
# [2] = target: Glc(a1-6)Glc(a1-6)Glc(a1-6)Glc
# Summary of the method: as §1
# GlcA(b1-6)Gal = target: GlcA(b1-6)Gal
# Summary of the method: as §1
# [3] = target: GlcA3S(b1-3)Gal(b1-4)GlcNAc(b1-2)Man
# Summary of the method: as §1
# [4] = target: GlcA3S(b1-3)Gal(b1-4)GlcNAc(b1-3)Gal(b1-4)Glc
# Summary of the method: as §1
# [5] = target: GlcNAc(a1-4)Gal(b1-4)GlcNAc(b1-3)Gal(b1-4)GlcNAc
# Summary of the method: as §1
# [6] = target: GlcNAc(b1-2)Man(a1-3)[GlcNAc(b1-4)][GlcNAc(b1-2)Man(a1-6)]Man(b1-4)GlcNAc(b1-4)[Fuc(a1-6)]GlcNAc
# Summary of the method: as §1
# GlcNAc(b1-3)Gal(b1-4)Glc = target: GlcNAc(b1-3)Gal(b1-4)Glc
# Summary of the method: as §1
# [7] = target: GlcNAc(b1-3)Gal(b1-4)GlcNAc(b1-3)Gal(b1-4)GlcNAc(b1-2)[GlcNAc(b1-3)Gal(b1-4)GlcNAc(b1-3)Gal(b1-4)GlcNAc(b1-6)]Man(a1-6)[GlcNAc(b1-3)Gal(b1-4)GlcNAc(b1-3)Gal(b1-4)GlcNAc(b1-2)Man(a1-3)]Man(b1-4)GlcNAc(b1-4)[Fuc(a1-6)]GlcNAc
# Summary of the method: as §1
# [8] = target: GlcNAc(b1-3)Gal(b1-4)GlcNAc(b1-3)Gal(b1-4)GlcNAc(b1-3)Gal(b1-4)GlcNAc(b1-2)Man(a1-3)[GlcNAc(b1-3)Gal(b1-4)GlcNAc(b1-3)Gal(b1-4)GlcNAc(b1-3)Gal(b1-4)GlcNAc(b1-2)Man(a1-6)]Man(b1-4)GlcNAc(b1-4)[Fuc(a1-6)]GlcNAc
# Summary of the method: as §1
# [9] = target: GlcNAc(b1-3)Gal(b1-4)GlcNAc(b1-3)Gal(b1-4)GlcNAc(b1-3)Gal(b1-4)GlcNAc(b1-3)Gal(b1-4)GlcNAc(b1-2)[GlcNAc(b1-3)Gal(b1-4)GlcNAc(b1-3)Gal(b1-4)GlcNAc(b1-3)Gal(b1-4)GlcNAc(b1-3)Gal(b1-4)GlcNAc(b1-6)]Man(a1-6)[GlcNAc(b1-3)Gal(b1-4)GlcNAc(b1-3)Gal(b1-4)GlcNAc(b1-3)Gal(b1-4)GlcNAc(b1-3)Gal(b1-4)GlcNAc(b1-2)Man(a1-3)]Man(b1-4)GlcNAc(b1-4)[Fuc(a1-6)]GlcNAc
# Summary of the method: as §1
# [10] = target: GlcNAc(b1-3)Gal(b1-4)GlcNAc(b1-3)[GlcNAc(b1-3)Gal(b1-4)GlcNAc(b1-3)]GalNAc
# Summary of the method: as §1
# GlcNAc(b1-3)Man = target: GlcNAc(b1-3)Man
# Summary of the method: as §1
# [11] = target: GlcNAc(b1-3)[GlcNAc(b1-4)][GlcNAc(b1-6)]GlcNAc
# Summary of the method: as §1
# [12] = target: GlcNAc(b1-3)[GlcNAc(b1-6)]GalNAc
# Summary of the method: as §1
# Kdn(a2-3)Gal(b1-3)GlcNAc = target: Kdn(a2-3)Gal(b1-3)GlcNAc
# Summary of the method: as §1
# [13] = target: Man(a1-2)Man(a1-2)Man(a1-6)[Man(a1-3)]Man
# Summary of the method: as §1
# Man(a1-2)Man(a1-3)Man = target: Man(a1-2)Man(a1-3)Man
# Summary of the method: as §1
# [14] = target: Neu5Ac(a2-3)Gal(b1-3)GalNAc(b1-4)Gal(b1-4)Glc
# Summary of the method: as §1
# [15] = target: Neu5Ac(a2-3)Gal(b1-3)GlcNAc
# Summary of the method: as §1
# [16] = target: Neu5Ac(a2-3)Gal(b1-3)[Fuc(a1-4)]GlcNAc(b1-3)Gal(b1-4)[Fuc(a1-3)]GlcNAc
# Summary of the method: as §1
# [17] = target: Neu5Ac(a2-3)Gal(b1-3)[GlcNAc(b1-6)]GalNAc
# Summary of the method: as §1
# [18] = target: Neu5Ac(a2-3)Gal(b1-4)GlcNAc(b1-2)[Neu5Ac(a2-3)Gal(b1-4)GlcNAc(b1-4)]Man(a1-3)[GlcNAc(b1-4)][Neu5Ac(a2-3)Gal(b1-4)GlcNAc(b1-4)Man(a1-6)]Man(b1-4)GlcNAc(b1-4)GlcNAc
# Summary of the method: as §1
# [19] = target: Neu5Ac(a2-3)Gal(b1-4)GlcNAc(b1-2)[Neu5Ac(a2-3)Gal(b1-4)GlcNAc(b1-6)]Man(a1-6)[Neu5Ac(a2-3)Gal(b1-4)GlcNAc(b1-2)Man(a1-3)][GlcNAc(b1-4)]Man(b1-4)GlcNAc(b1-4)GlcNAc
# Summary of the method: as §1
# [20] = target: Neu5Ac(a2-3)Gal(b1-4)GlcNAc(b1-6)[Gal(b1-3)]GalNAc
# Summary of the method: as §1
# [21] = target: Neu5Ac(a2-6)Gal(b1-4)GlcNAc(b1-2)Man(a1-3)[GlcNAc(b1-2)Man(a1-6)]Man(b1-4)GlcNAc(b1-4)GlcNAc
# Summary of the method: as §1
# [22] = target: Neu5Ac(a2-6)Gal(b1-4)GlcNAc(b1-3)Gal(b1-4)GlcNAc(b1-2)Man(a1-3)[Neu5Ac(a2-6)Gal(b1-4)GlcNAc(b1-3)Gal(b1-4)GlcNAc(b1-2)Man(a1-6)]GalNAc
# Summary of the method: as §1
# [23] = target: Neu5Ac(a2-6)Gal(b1-4)GlcNAc(b1-6)[Gal(b1-3)]GalNAc
# Summary of the method: as §1
# Neu5Gc(a2-3)Gal(b1-4)Glc = target: Neu5Gc(a2-3)Gal(b1-4)Glc
# Summary of the method: as §1
# [24] = target: Neu5Gc(a2-3)Gal(b1-4)[Fuc(a1-3)]GlcNAc
# Summary of the method: as §1
binder,measurement,setting,value
B1,glycan array binding signal (z-score),[1],-0.366
same,glycan array binding signal (z-score),Gal4S(b1-4)GlcNAc,-0.569
same,glycan array binding signal (z-score),GalNAc(b1-3)GlcNAc,-0.08
same,glycan array binding signal (z-score),[2],-0.408
same,glycan array binding signal (z-score),GlcA(b1-6)Gal,0.43
same,glycan array binding signal (z-score),[3],14.9
same,glycan array binding signal (z-score),[4],12.7
same,glycan array binding signal (z-score),[5],-0.067
same,glycan array binding signal (z-score),[6],-0.109
same,glycan array binding signal (z-score),GlcNAc(b1-3)Gal(b1-4)Glc,1.42
same,glycan array binding signal (z-score),[7],0.909
same,glycan array binding signal (z-score),[8],0.906
same,glycan array binding signal (z-score),[9],0.818
same,glycan array binding signal (z-score),[10],0.58
same,glycan array binding signal (z-score),GlcNAc(b1-3)Man,-0.511
same,glycan array binding signal (z-score),[11],-0.568
same,glycan array binding signal (z-score),[12],-0.374
same,glycan array binding signal (z-score),Kdn(a2-3)Gal(b1-3)GlcNAc,-0.066
same,glycan array binding signal (z-score),[13],-0.576
same,glycan array binding signal (z-score),Man(a1-2)Man(a1-3)Man,-0.172
same,glycan array binding signal (z-score),[14],0.045
same,glycan array binding signal (z-score),[15],-0.26
same,glycan array binding signal (z-score),[16],-0.137
same,glycan array binding signal (z-score),[17],0.214
same,glycan array binding signal (z-score),[18],-0.283
same,glycan array binding signal (z-score),[19],1.54
same,glycan array binding signal (z-score),[20],0.404
same,glycan array binding signal (z-score),[21],-0.73
same,glycan array binding signal (z-score),[22],-0.58
same,glycan array binding signal (z-score),[23],0.137
same,glycan array binding signal (z-score),Neu5Gc(a2-3)Gal(b1-4)Glc,1.34
same,glycan array binding signal (z-score),[24],0.023
